The results in this text go back to PubChem BioAssay AID602413 (Johns Hopkins Ion Channel Center, 2012).

Screen size: about 1,200 compounds; about 150 (12%) were called active.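 Rule for the calls: active = ratio at least 3 SD above the weak peptide control, stable starting fluorescence, no direct agonism earlier; inactive = the rest.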 Only a sample is shown.

Sequence of Mas-related G-protein coupled receptor member X1 (Homo sapiens) (Q96LB2 whole entry, looked up): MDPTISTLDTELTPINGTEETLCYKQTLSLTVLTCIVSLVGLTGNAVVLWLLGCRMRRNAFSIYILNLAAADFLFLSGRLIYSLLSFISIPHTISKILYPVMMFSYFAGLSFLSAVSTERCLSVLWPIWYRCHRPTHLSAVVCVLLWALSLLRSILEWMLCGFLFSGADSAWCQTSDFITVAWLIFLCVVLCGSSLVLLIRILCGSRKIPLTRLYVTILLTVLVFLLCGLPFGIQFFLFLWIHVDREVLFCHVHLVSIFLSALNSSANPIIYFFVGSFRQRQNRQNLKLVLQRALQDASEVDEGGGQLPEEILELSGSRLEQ

The experiment concerns the target Mas-related G-protein coupled receptor member X1 (Homo sapiens) (UniProt Q96LB2). The experiment in a line: allosteric enhancers of human MrgX1 signaling – HEK293 cells, Fluo-4 calcium flux, confirmation (AID 602413).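 Note: compound followed by low BAM8-22 agonist challenge near EC20.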 The following applies: MrgX1-HEK293, Fluo-4 calcium fluorescence, FDSS, at 10 µM; stronger effect = higher value.
Regarding `COc1ccc(OC)c(Nc2nc3ccccc3n3cnnc23)c1`, the activation (ratio percentage) result was “inactive”.
On to `CN1/C(=C\C=C2\N=C(c3ccc(F)cc3)OC2=O)C(C)(C)c2ccccc21`, for which the activation (ratio percentage) result was “inactive”.
With `Cc1cccc(Cn2cnc3c(N)c(C)c(C)cc32)c1`, the activation (ratio percentage) result was “inactive”.
The value for `O=C(Nc1ccccc1N1CCOCC1)c1csc2c1CCCC2` was “inactive”; that for `CCOCc1nnc(NC(=O)CCC2CCCCC2)s1` was “inactive”; that for `CCOc1ccc(NC(=O)N2CC=C(n3c(=O)[nH]c4ccccc43)CC2)cc1` was “inactive”.
Turning to `O=C(Oc1ccc(C(=S)N2CCOCC2)cc1)c1ccc(F)cc1`, the activation (ratio percentage) entry was “inactive”.
For `Cc1nc2ccccc2cc1OCc1ccc(F)cc1`, the activation (ratio percentage) entry was “inactive”.
For the compound `Cc1ccc2nc(Nc3ccccc3)cc(C)c2c1`, the activation (ratio percentage) result is “inactive”.
With `Fc1cccc(Cl)c1COc1ccc(-c2nnco2)cc1`, the activation (ratio percentage) entry is “inactive”.
For the compound `CCc1ccc(N(CC(=O)Nc2sc3c(c2C(=O)OC)CCCC3)S(C)(=O)=O)cc1`, the activation (ratio percentage) entry was “inactive”.
In the case of `COc1cc(C(F)(F)F)nc2c(Br)c(C(C)(C)C)nn12`, the activation (ratio percentage) result was “inactive”.
The value for `Cc1c(C(=O)N2CCN(c3ccc(F)cc3)CC2)oc2c1C(=O)CCC2` was “inactive”; that for `CC1(C)CC2CC(C)(CN2c2ncnc3ccc(Br)cc23)C1` (centres undefined) was 29.4% (active).
As for `O=C(c1cccc(S(=O)(=O)Nc2ccccc2Cl)c1)N1CCN(C(=O)c2ccco2)CC1`, the activation (ratio percentage) entry is “inactive”.
The value for `COc1ccc(Nc2nnc(C)c3ccccc23)cc1` was “inactive”.
As for `Cc1cccc(NC(=O)C(C)N2C(=O)C3C4CC(C(Br)C4Br)C3C2=O)c1` (centres undefined), the activation (ratio percentage) is 11.6% (active).
For the compound `COc1ccc(C2SCCN2S(=O)(=O)c2ccccc2)cc1OC` (centres undefined), the activation (ratio percentage) entry was “inactive”.
In the case of `Cc1ccc(S(=O)(=O)N(C)c2nc3ccccc3n3c(C(C)C)nnc23)cc1`, the activation (ratio percentage) was 27.8% (active).
The value for `NC(=O)c1c(Nc2nc3c(F)cccc3s2)sc2c1CCCC2` was 15.4% (active); that for `Cc1nn(C(=O)c2ccoc2C)c(N)c1-c1ccccc1` was “inactive”; that for `Cc1ccc(N/C(N)=N/c2nc(C(F)(F)F)cc(C(F)(F)F)n2)cc1` was “inactive”.
The value for `Cc1ccc(-n2cnc3ncnc(-c4ccccc4)c32)cc1` was “inactive”.
With `CCN(c1cccc(C)c1)S(=O)(=O)c1ccc(-c2coc(C)n2)cc1`, the activation (ratio percentage) entry is “inactive”.
For `COc1ccc(C(=O)NC(=S)NC2CCCCC2)cc1`, the activation (ratio percentage) result was “inactive”.
As for `COc1cccc(-c2cnc(OC(C)(C)C)nc2OC(C)(C)C)c1`, the activation (ratio percentage) entry is “inactive”.
For the compound `Cc1ccc2c(c1)c1ncnc(N3CCc4ccccc4C3)c1n2C`, the activation (ratio percentage) entry is “inactive”.
Take `COC(=O)Cn1c(O)c(N=NC(=O)OC)c2ccccc21`: the activation (ratio percentage) entry was “inactive”.
On to `CC(C)CC(=O)N/C(N)=N/c1nc2ccccc2s1`, for which the activation (ratio percentage) entry is “inactive”.
`Cc1occc1C(=O)Nc1nnc(-c2ccncc2)s1`: the activation (ratio percentage) entry was “inactive”.
With `COCCNC(=O)C1CCN(S(=O)(=O)c2ccc3c(c2)OCCO3)CC1`, the activation (ratio percentage) result was “inactive”.
The value for `Nc1ccc(Oc2ccc(Cl)cc2)cc1` was “inactive”.
In the case of `O=C(COC(=O)c1ccc(NS(=O)(=O)c2cccs2)cc1O)Nc1ccc(F)cc1`, the activation (ratio percentage) entry is “inactive”.
As for `CCOC(=O)N1CCN(C(=O)COCc2cc(-c3ccc4c(c3)OCO4)on2)CC1`, the activation (ratio percentage) entry was “inactive”.
As for `Cc1ccc2c(C)c(C(=O)N(C)CCC3CCCCO3)oc2c1C` (centres undefined), the activation (ratio percentage) result is “inactive”.
Consider `COc1ccc(-c2cc(C(F)(F)F)nc(S(C)(=O)=O)n2)cc1OC`, for which the activation (ratio percentage) entry was “inactive”.
The value for `COc1ccc(Cc2nc(-c3ccccn3)no2)cc1OC` was “inactive”; that for `O=C(Nc1cccc(Cl)c1)c1cncn1-c1ccc(F)cc1` was “inactive”.
As to `COC(=O)c1c(NC(=O)CN(c2ccc(C)c(C)c2)S(C)(=O)=O)sc2c1CCCC2`, the activation (ratio percentage) entry is “inactive”.
In the case of `COc1ccc(NC(=O)c2cc(-c3ccc(C)o3)nc3ccccc23)cc1`, the activation (ratio percentage) entry was “inactive”.
For the compound `CCOc1ccc2nc(/N=C/c3nc(-c4ccccc4)oc3O)sc2c1`, the activation (ratio percentage) entry is “inactive”.
`COC(=O)Cc1cc(=O)n(-c2nc3ccccc3s2)[nH]1`: the activation (ratio percentage) entry was “inactive”.
For `Nc1cc(OC(=O)c2ccccc2Br)nn1S(=O)(=O)c1ccccc1`, the activation (ratio percentage) result was “inactive”.
On to `O=C(Nc1ccccc1N1CCCCC1)c1ccc2nccnc2c1`, for which the activation (ratio percentage) was 11.5% (active).
Consider `O=C(c1ccc(OC2CCN(C(=O)c3cccnc3)CC2)cc1)N1CCCCCC1`, for which the activation (ratio percentage) result is “inactive”.
For the compound `Cc1cc2ncn(CCCCOc3ccccc3)c2cc1C`, the activation (ratio percentage) entry is “inactive”.
As for `O=C(Nc1nc2c(F)cc(F)cc2s1)C1COc2ccccc2O1` (centres undefined), the activation (ratio percentage) result was “inactive”.
Turning to `CCC(C)Sc1nc(C)nc2c1c(=O)n(C)c(=O)n2C` (centres undefined), the activation (ratio percentage) result is “inactive”.
With `Cc1ccc(OC(=O)c2cc3ccccc3o2)cc1`, the activation (ratio percentage) result was “inactive”.
Turning to `CC(C)CNc1ncnc2c1cnn2Cc1ccc(Cl)cc1`, the activation (ratio percentage) result was “inactive”.
Regarding `CC(=O)N1c2ccc(S(=O)(=O)N3CCCC(C(=O)Nc4cccc(Cl)c4)C3)cc2CC1C` (centres undefined), the activation (ratio percentage) result was “inactive”.
As to `Brc1ccccc1C1Nc2cccc3cccc(c23)N1`, the activation (ratio percentage) entry was “inactive”.
On to `Cc1ccnc(NC(=O)C(C)N2C(=O)c3ccccc3C2=O)c1` (centres undefined), for which the activation (ratio percentage) result is “inactive”.
As for `COc1cc(C)c(C)cc1S(=O)(=O)N1CCCc2ccccc21`, the activation (ratio percentage) is 12.4% (active).
For `CCOc1ccc(C2=CC(c3ccccc3)n3ncnc3N2)cc1` (centres undefined), the activation (ratio percentage) result was “inactive”.
Turning to `Cc1nonc1C1CCCN1Cc1nc(-c2ccc(F)cc2F)oc1C` (centres undefined), the activation (ratio percentage) entry is “inactive”.
`Cc1c(C(=O)N2CCCc3ccccc32)sc2nc(-c3ccccc3)cn12`: the activation (ratio percentage) result is “inactive”.
For `OCCn1c(-c2ccccc2)csc1=Nc1ccccc1`, the activation (ratio percentage) entry was “inactive”.
With `O=C1C(Cc2ccc(O)cc2)NC(=S)N1Cc1ccccc1` (centres undefined), the activation (ratio percentage) result is “inactive”.
